This note sets out measurements from PubChem BioAssay AID720569 (National Center for Advancing Translational Sciences (NCATS), 2013).

The other results are listed elsewhere or left out. Inconclusive results are not listed. Calls of active or inactive are those of the source. The call rests on the fitted dose curve; in most records, active means well fitted inhibition curve with a large enough effect; inconclusive means small, poorly fitted or top-dose-only effect; inactive means no such curve, though single readings can be large or run the other way.
Potency means the concentration at half of the fitted maximal effect.

The assay concerns pyruvate kinase (Trypanosoma brucei). Description: qHTS of Trypanosoma Brucei Inhibitors: Confirmatory Assay for Cherry-picked Compounds. Further: nearly all actives have a fitted effect of over 70% in size. The note with it: recombinant TbPYK, Kinase-Glo ATP luminescence. An excerpt:
Members of the Trypanosomatidae family of parasitic protozoans cause a spectrum of diseases throughout the tropical and subtropical world. Sleeping sickness, caused by two subspecies of Trypanosoma brucei, is endemic to areas of sub-Saharan Africa, while Chagas' disease, a manifestation of Trypanosoma cruzi infection, is prevalent throughout Central and South America. In addition, many species of Leishmania are responsible for a range of cutaneous and visceral diseases, causing ulcers, destructive lesions and kalaazar, a lethal infection of the viscera. These diseases cause severe public health and economic burdens on populations that are often already caught in a tragic cycle of poverty, poor nutrition and disease. Collectively, parasites of the trypanosomatid family infect 30 million people worldwide (~500 million live in endemic areas), and account for ~130K deaths annually. Existing treatments have developed little in the past 50 years, and suffer from toxicity, poor efficacy and resistance; the goal of this project is to develop lead drugs that will be suitable for entry into pre-clinical trials. […] Glycolysis in axenically cultured T. cruzi, representing the intracellular pathogenic stage, is also essential for these parasites. {Engel, 1987} This project aims to discover and optimize selective inhibitors of the glycolytic enzyme pyruvate kinase (PYK) from Trypanosoma brucei, the parasite that causes sleeping sickness. […] Trypanosomatid PYKs show significant differences from their human counterparts including only 47-50% sequence identity and different allosteric and activation properties.{Callens, 1992} To this end, a qHTS was done against the MLSMR to discover inhibitors. NIH Molecular Libraries Probe Production Network [MLPCN] NIH Chemical Genomics Center [NCGC] Grant: MH095452 PI Name: Malcolm Walkinshaw, University of Edinburgh
Two uL of TbPYK/substrate buffer (columns 1-3, 5-48) are dispensed into Greiner white solid bottom 1536-well assay plates; column 4 receives only TEA buffer as 0x TbPYK controls. Compounds are then transferred via Kalypsys pin tool equipped with 1536-pin array (10 nL slotted pins, V&P Scientific, San Diego, CA). Following addition of compound, 2 uL of ADP (130 uM final concentration, all columns) is added to initiate the reaction. The plates are then incubated at room temperature for 45 minutes. Kinase-Glo Plus reagent is added (3 uL) and plates incubated for 10 minutes, before being transferred to a ViewLux high-throughput CCD imager (PerkinElmer) wherein single end-point measurements of luminescence are acquired using a clear filter. All reagents are diluted in an assay buffer consisting of 50 mM TEA (pH 7.2), 100 mM KCl, 10 mM MgCl2, 0.05% BSA and 0.01% Tween-20. […]
A general note: qHTS replaces the single test concentration by a dilution series.
With `O=C1NC(=O)N(c2ccccc2)C(=O)/C1=C/c1ccc([N+](=O)[O-])s1`, the Potency is 8.91 µM (active).

Turning to `COc1ccc(N2C(=O)/C(=C/c3ccco3)C(=O)NC2=S)cc1`, the Potency is 14.1 µM (active).

Turning to `O=C(O)CCn1cc(C=C2C(=O)NC(=S)NC2=O)c(-c2cccc(Br)c2)n1`, the Potency is 6.31 µM (active).

As to `Cc1ccc2c(c1)=C/C(=C\c1c(O)[nH]c(=O)[nH]c1=O)C(=O)N=2`, the Potency is 17.8 µM (active).
